This is part of a sample that, as a whole, favours compounds with a hit. Of some 83,000 tested, about 20% had one in any assay.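 Method: cells in 96-well plates; compound added at one concentration; 48 h incubation; percent growth measured; values under 10 scored active.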 A number with no mark means an inactive call. Activity calls are given as the source filed them.
These compounds were tested on HL-60(TB) leukemia (assay: NCI-60 one-dose screen, 48 h (100 = growth as untreated, 0 = no growth, -100 = all killed)). Conditions: 10 µM unless noted.

Row | Compound | growth
1 | CCCCOC(=O)c1ccccc1O | 93.2%
2 | c1ccc2[nH]c(-c3ccc(OCCCCCOc4ccc(-c5nc6ccccc6[nH]5)cc4)cc3)nc2c1 | -45.7% (active)
3 | C=C1CC[C@@H]2C(C)(C)[C@@H](O)CC[C@@]2(C)[C@@H]1COc1ccc2ccc(=O)oc2c1 | 69.1%
4 | CN(C)C(=S)N(C)C | 86.6%

— PubChem BioAssay (NCI)
